Compound activity deposited in PubChem BioAssay by several laboratories.
Wee1 degr inh = human Wee1 degradation inhibition, primary screen. P30291. HeLa Luc-Wee1K328M stability, luciferase luminescence; 100% = proteasome inhibitor MG132 effect. reporter increase, % at 5 µM. 220,000 compounds, 1.2% hits;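 active means activation above the mean of all tested compounds plus 3 SD, set per screening run, cut at about 8.8% in these data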;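 further: cells exposed to compound for 20 h before luminescence read; 0% = DMSO alone and 100% = MG132 at 30 µM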
Target sequence (P30291 whole entry K328M): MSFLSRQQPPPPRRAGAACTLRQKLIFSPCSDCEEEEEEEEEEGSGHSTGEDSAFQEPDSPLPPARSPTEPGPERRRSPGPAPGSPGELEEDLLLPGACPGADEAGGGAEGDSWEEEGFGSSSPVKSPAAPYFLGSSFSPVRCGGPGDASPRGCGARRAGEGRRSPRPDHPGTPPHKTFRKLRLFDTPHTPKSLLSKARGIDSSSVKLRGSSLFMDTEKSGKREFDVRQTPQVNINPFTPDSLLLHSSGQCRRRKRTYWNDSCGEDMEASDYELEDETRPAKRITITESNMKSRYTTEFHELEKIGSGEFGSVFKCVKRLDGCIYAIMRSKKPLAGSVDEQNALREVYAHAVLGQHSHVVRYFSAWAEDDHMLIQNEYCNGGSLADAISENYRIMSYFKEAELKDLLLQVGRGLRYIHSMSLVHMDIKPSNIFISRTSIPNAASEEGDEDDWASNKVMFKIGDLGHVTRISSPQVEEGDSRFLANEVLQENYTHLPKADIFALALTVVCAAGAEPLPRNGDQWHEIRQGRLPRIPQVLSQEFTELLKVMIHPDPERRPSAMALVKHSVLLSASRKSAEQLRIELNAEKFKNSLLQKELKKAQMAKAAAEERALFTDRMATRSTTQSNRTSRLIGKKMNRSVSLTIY
HIF activator = HIF pathway transcriptional activation. U2OS HRE-luciferase reporter, luminescence; normalized: DMSO 0%, desferrioxamine 100%. activation, % at 7.5 µM (by protocol). 300,000 compounds, 0.32% hits;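 active means mean activation of at least 10% of the iron chelator positive control signal, with at least half of replicates also reaching 10%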
Platelet DG rel = modulates dense granule release in human platelets; human platelet-rich plasma, SFLLRN dense granule ATP release, luminescence; inhibition, %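 (compounds screened at 7.5 µM in platelet-rich plasma)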; 300,000 compounds, 0.22% hits;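 active means mean replicate score, as percent of positive control, at or above 50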
aSyn UTR inh = MLPCN primary screen, SNCA 5' untranslated region; inhibition, % (tested at 7.5 µM); alpha-synuclein 5'UTR reporter, inhibitor activity; 300,000 compounds, 0.82% hits; in the data active means inhibition above about 60%;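 further: H4 neuroglioblastoma cells stably carrying SNCA 5'UTR luciferase fusion; 0% = DMSO wells and 100% = positive control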
KLF5 inhibitor = inhibitors of KLF5 expression; DLD-1 KLF5 promoter-luciferase reporter, luminescence; inhibition, % at 5 µM; 290,000 compounds, 0.23% hits; AID 1700;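 active means inhibition above a per-plate limit of that plate's mean compound inhibition plus 3 SD, cut at about 60% in these data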;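 further: 0% = DMSO wells and 100% = LY294002 at 200 µM; higher means less KLF5 promoter-driven luciferase light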
Wee1 stab conf = human Wee1 degradation inhibition, confirmation; HeLa Luc-Wee1K328M degradation, luminescence; vehicle 0%, proteasome-blocked wells 100%; shares compounds with Wee1 degr inh; 1,100 compounds, 4% hits; activation, % at 5 µM; in the data active means activation above about 8.9%
Starred values were filed as active, the others as inactive; . = not tested or not shown. Only some compounds are listed: those with a hit (about 2.1% of all), similar ones and a draw of the others.

SMILES | Wee1 degr inh | HIF activator | Platelet DG rel | aSyn UTR inh | KLF5 inhibitor | Wee1 stab conf
Nc1nn(-c2ccccc2)c(N)c1N=Nc1ccc2c(c1)OCO2 | 9.8* | 2 | -14 | -42 | -64 | .
Cc1cc(C(=O)NNC(=O)c2c(-c3c(Cl)cccc3Cl)noc2C)no1 | . | -1 | -20 | 7 | -33 | .
CCC(C)N(C(=O)COC(=O)CNC(=O)c1ccccc1F)C1CCS(=O)(=O)C1 (centres undefined) | 15* | 0 | -7 | 3 | -4 | -1
N#Cc1cccc(NC(=O)CSc2nnc(-c3n[nH]c4ccccc34)o2)c1 | 22* | 3 | 6 | -277 | -70 | 3
O=C(CN1CCC(n2nnc3cc(C(F)(F)F)ccc32)CC1)Nc1ccc2c(c1)OCCO2 | 15* | -2 | -3 | -12 | -23 | 2
CCOC(=O)c1c(C)[nH]c(C(=O)COC(=O)c2oc3ccccc3c2C)c1C | 3 | -1 | 1 | -16 | -24 | .
CCOC(=O)CSc1nc2cc(C(F)(F)F)cnc2n1C | 11* | 1 | 6 | 8 | 3 | 2
Cc1cccc(N2CCN(C(=O)c3cc(S(=O)(=O)N4CCCC4)cn3C)CC2)c1C | . | 1 | 36 | 35 | 43 | .
COc1ccc(C(=O)CN2C(=O)c3ccccc3S2(=O)=O)cc1Br | . | -2 | -7 | 55 | -14 | .
COc1cc(C2CC(=O)Nc3c2c(=O)nc2c(C)cccn32)cc(OC)c1OC (centres undefined) | -2 | 0 | -3 | -51 | -15 | .
Cc1ccc(C(C)C)c(OCC(=O)NN=C2CCCC2)c1 | 6 | 0 | 0 | -6 | -23 | .
O=C(NC1CCN(C(=S)NCCc2ccccc2)CC1)C1CC1 | -4 | 0 | -9 | 8 | 3 | .
COc1cc(C(=O)NCC(=O)OCC(=O)c2ccc[nH]2)cc(OC)c1OC | 14* | 0 | -3 | 27 | 3 | -1
Cc1cc(C)nc(NC(=O)c2ccc(COc3ccccc3Cl)cc2)c1 | 14* | 0 | 6 | 3 | 28 | 2
O=C(NCc1ccco1)/C(=C\c1ccco1)NC(=O)c1cccs1 | 30* | 0 | 12 | -2 | 16 | 4
O=C(O)Cc1ccc(NC(=O)CCN2C(=O)c3ccc([N+](=O)[O-])cc3C2=O)cc1 | 15* | 0 | 2 | -9 | -27 | 1
O=C(Nc1ccccc1)C1=C[C@@H](c2ccccc2)C[C@@H](OCc2ccc(CO)cc2)O1 | 0 | 4 | 5 | -94 | -7 | .
CN(Cc1c(F)cccc1Cl)c1ccc(S(=O)(=O)N2CCOCC2)cn1 | 12* | 0 | -6 | 41 | 0 | 3
O=C(COC(=O)c1cc(=O)c2ccccc2o1)NC1CCCCC1 | 17* | 0 | 5 | 5 | -9 | 3
COc1cc(C=C2C(=O)OC(C)(C)OC2=O)ccc1OCC(=O)Nc1ccccc1 | 15* | 1 | 3 | -123 | -40 | 3
COc1ccc(CCNC(=O)CNS(=O)(=O)c2ccc(Cl)cc2)cc1 | . | 0 | 1 | 11 | . | .
CCOC(=O)c1c(NC(=O)CSc2nnc(C)o2)sc(C)c1C | 9.8* | 0 | 1 | 12 | -24 | .
Cc1nc(SCCC(=O)O)c2cc(-c3ccccc3)sc2n1 | . | -4 | -7 | 67* | 32 | .
CCN(Cc1ccc(O)cc1)CC1CCCN(CCc2cccc(F)c2)C1 (centres undefined) | . | -13 | -1 | -13 | -40 | .
COc1ccc2c(O)c(-c3c(C)cc(C)cc3C)c(=O)[nH]c2c1 | . | -1 | 7 | -9 | . | .
Cc1cc2cc(CN(Cc3ccc4c(c3)OCO4)Cc3nnnn3C3CCCC3)c(=O)[nH]c2cc1C | 0 | 0 | 7 | 8 | -8 | .
O=c1c(Cc2c(F)cccc2Cl)c(O)ccn1CC1CCCO1 (centres undefined) | 12* | 0 | 0 | 10 | -26 | -2
CCOC(=O)Cn1c(=NC(=O)CSC(C)=O)sc2ccccc21 | 16* | 0 | 87* | -5 | -13 | 3
CC(C)(C)NC(=O)C(c1ccc(F)cc1)N(Cc1cccs1)C(=O)c1ccc(CN2CCOCC2)o1 (centres undefined) | 11* | 0 | -1 | 4 | -35 | 2
CC(C)(C)Sc1ccccc1S(=O)(=O)C(C)(C)C | 13* | 3 | 5 | 0 | -27 | -2
